Screening data deposited in PubChem by National Center for Advancing Translational Sciences (NCATS).
In the library only some 19% were active in any assay of this set; here they are far more common.
KB-V1 MDR tox – kills drug-selected multidrug resistant KB-V1 cells. AID 1347076. KB-V1 MDR cells viability, CellTiter-Glo, 72 h. 3.4% of 400,000 active. Potency, µM (doses to about 46.1 µM), most hits filed as cytotoxic; also: nearly all actives have a fitted effect of over 60% in size
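Cells of the MDR subline KB-V1 are plated, dosed with compound at multiple concentrations, and incubated 72 h at 37 degrees C; CellTiter-Glo is then added and luminescence read after 10 min.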
KB-3-1 cytotox – KB-3-1 parental cell cytotoxicity; KB-3-1 viability, CellTiter-Glo ATP luminescence, 72 h; Potency, µM (series often up to 46.1 µM), most hits filed as cytotoxic; 1.4% of 400,000 active; also: nearly all actives have a fitted effect of over 60% in size
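72 h, 37 °C compound treatment of KB-3-1 parental cells; CellTiter-Glo added, 10 min, luminescence read. Data corrected against DMSO-only plates and normalized before curve fitting.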
HT1080 IDH1KD tx – HT-1080 IDH1 knockdown cell toxicity (counter line); HT-1080 IDH1 knockdown viability, ATP luminescence, 48 h; AID 686971; Potency, µM (doses to about 46.1 µM), for the others: at the top dose activity, negative = toxicity, usual class: cytotoxic; 2% of 360,000 active;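 also: 0% = DMSO wells and -100% = cell-free medium wells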
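CellTiter-Glo luminescence after 48 h compound exposure at 37 degrees C of IDH1-knockdown HT-1080 cells in 5% FBS RPMI. %Activity scaled between DMSO wells and cell-free media wells, with curves fitted and assigned curve classes.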
TDP1 cell CPT – DT40-hTDP1 cell growth loss with CPT | Potency, µM (top dose mostly 46.2 µM), for the others: at the top dose activity change, negative = growth inhibition, actives largely listed as inhibitors | chicken DT40 Tdp1-/-;hTDP1 cells + 20 nM CPT, ATP luminescence, 48 h | 12% of 420,000 active; also: nearly all actives have a fitted effect of over 55% in size
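Cell growth measured by CellTiter-Glo luminescence after a minimum 48 h, 37 C compound exposure with 20 nM CPT in Tdp1-knockout DT40 cells stably expressing hTDP1, seeded 400/well; qHTS titration format.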
TDP1 cell noCPT – qHTS for Inhibitors of human tyrosyl-DNA phosphodiesterase 1 (TDP1): qHTS in cells in absence of CPT. 15% of 420,000 active. DT40 Tdp1-/- hTDP1 cells, no CPT, ATP luminescence, 48 h. Potency, µM (titrated, usually from 46.2 µM), for inactives: top-dose activity change, negative = growth inhibition, hits mostly inhibitors. AID 686978, 2013; also: nearly all actives have a fitted effect of over 55% in size
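Readout: luminescence from CellTiter-Glo after 30 min in the dark at RT. Cells: DT40 Tdp1-/- with stable hTDP1, 400/well. Exposure: compounds alone, ≥48 hr, 37 °C.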
HT1080-NT tox – kills 2HG-producing HT-1080-NT fibrosarcoma cells; Potency, µM (doses to about 46.1 µM), without a hit: at the highest dose activity, negative = less viability, hits mostly cytotoxic; HT-1080-NT fibrosarcoma viability, CellTiter-Glo ATP luminescence, 48 h; AID 686970; 1.6% of 360,000 active;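 also: NT is the 2HG producing partner of a matched IDH1 knockdown line; 0% = DMSO-treated cells and -100% = media-only wells without cells; nearly all actives have a fitted effect of over 55% in size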
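Toxicity toward the 2HG-producing NT line was scored as %Activity, normalised to DMSO and no-cell wells, from CellTiter-Glo luminescence after 48 hours' treatment.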
* hit, by the source's call; i = inactive; u = inconclusive; x = not tested or not shown; [ ] = remark or other dose. Calls follow the shape of the dose curve; as a rule, active = well fitted curve in the direction sought with a large enough effect; inconclusive = small, poorly fitted or top-dose-only effect, or another doubt; inactive = no such curve, though single readings can be large; an effect the other way counts as inactive or inconclusive. Unless noted, % is scaled to controls: 0 for no effect and ±100 for the full control effect; potency is read from the fitted curve at half-maximal effect.

SMILES	KB-V1 MDR tox	KB-3-1 cytotox	HT1080 IDH1KD tx	TDP1 cell CPT	TDP1 cell noCPT	HT1080-NT tox
Cc1ccccc1OCCN1C(=O)C(=O)c2cccc(C)c21	u	i	-9%	1.3µM*	0.92µM*	0%
COc1cc(C2C(C#N)=C(N)OC3=C2C(=O)CCC3)cc2c1OCO2 (centres undefined)	u	i	3%	1%	-6%	21%
OCC[C@@H]1C[C@@H](O)[C@H](O)[C@]2(CCCCO2)O1	i	i	22%	4%	2%	16%
Cn1c(=O)cc(OCCCC(=O)NCc2ccc(F)cc2Cl)c2ccccc21	u	i	15%	-26%	u	28%
Oc1ccc(/C=N/Nc2ccnc3cc(Cl)ccc23)c(O)c1	i	i	-9%	u	u	0%
COc1ccc(CCC(=O)Nc2cc(Cl)ccc2OC)cc1	21µM*	i	-11%	u	u	-24%
CCCCC(CC)CNC(=O)c1ccc2c(=O)n(Cc3ccc(OC)cc3)c(=O)[nH]c2c1 (centres undefined)	i	i	x	21µM*	u	x
CCOc1cc(CNC(=O)Cn2c(-c3cccs3)cc3cc(F)ccc32)ccc1OC	12µM*	i	x	u	u	x
CCc1cccc(C)c1NC(=O)CSc1nnc(CC)n2c1cc1occc12	i	i	x	u	18µM*	x
COc1ccc([C@H]2C[C@@H](O)[C@H](n3cc(-c4ccc(F)cc4)nn3)CN2CC2CCCCC2)cc1	i	i	-1%	u	6.5µM*	2%
Cc1cc(C)c(NC(=O)Cn2c(=O)n(CCC(C)C)c(=O)c3cccnc32)c(C)c1	i	i	x	u	u	x
COc1ccc(-c2noc(-c3ccc(NCCc4ccccc4)c([N+](=O)[O-])c3)n2)cc1	i	i	x	-3%	-7%	x
COc1ccc(Nc2nc(-c3ccc4c(c3)NC(=O)CO4)cs2)cc1	u	i	-26%	u	u	-6%
CCN(C(=O)c1cc2c(=O)oc3ccc(C)cc3c2s1)c1cc(OC)ccc1OC	i	i	x	u	u	x
O=C(NC(=S)Nc1ccccc1N1CCCCC1)c1ccc(-c2cccc([N+](=O)[O-])c2)o1	i	i	12%	u	23µM*	4%
CN(Cc1ccc(-n2cccn2)cc1)C(=O)c1cnn2c1NC(c1ccco1)CC2C(F)(F)F (centres undefined)	4.6µM*	u	-7%	23µM*	16µM*	-8%
CSc1ncc(CN2CCc3c([nH]c4ccccc34)C2c2cccc(C)n2)cn1 (centres undefined)	i	i	-10%	u	26µM*	-7%
COc1ccc(OC)c(S(=O)(=O)Nc2cnc3ccccc3c2)c1	u	i	-24%	u	23µM*	u
CCC(C)[C@H](NS(=O)(=O)c1ccc(C)cc1)C(=O)N1CCC(C(=O)N2CCC(C(=O)OC)CC2)CC1 (some centres undefined)	i	i	-8%	-7%	-11%	1%
CCN(C(=O)COC(=O)c1cc2ccccc2cc1OC)c1c(N)n(Cc2ccccc2)c(=O)[nH]c1=O	u	i	-11%	u	u	-10%
CCOC(=O)N1CCN(c2cc(C)c(C(C)=O)cc2F)CC1	i	i	6%	u	u	3%
CCc1ccccc1-n1nnc(-c2nsc(NC(=O)c3ccc(C)c(C)c3)n2)c1C	x	x	x	u	18µM*	x
S=C(NCCc1ccccc1)Nc1ccc(Cl)cc1	u	i	-22%	21µM*	4.6µM*	-13%
CC1Cc2cc(S(=O)(=O)NCc3ccc(Cl)cc3)ccc2N1C(=O)C1CCC1 (centres undefined)	i	u	x	23µM*	13µM*	x
Brc1ccc(-c2nc(N/N=C/c3cccnc3)c3ccccc3n2)cc1	u	u	u	12µM*	13µM*	u
SMILES	KB-V1 MDR tox	KB-3-1 cytotox	HT1080 IDH1KD tx	TDP1 cell CPT	TDP1 cell noCPT	HT1080-NT tox
CSc1ccc(CN(C)C(=O)CNC(=O)c2ccc3c(c2)OCO3)cc1	21µM*	i	14%	-14%	u	2%
Cc1ccc(N(Cc2ccccc2)C(=O)c2ccc(F)c(S(=O)(=O)N3CCOCC3)c2)cc1	3.7µM*	u	-4%	u	23µM*	1%
COc1cc(OC)nc(Nc2nc(C(N)Cc3ccccc3)cs2)n1 (centres undefined)	u	u	u	u	18µM*	u
CC(=O)Nc1cccc(-c2ccnc3c2CC(C)(C(=O)Nc2ccc4c(c2)OCO4)O3)c1 (centres undefined)	8.2µM*	2.3µM*	u	0.65µM*	0.65µM*	u
CCCC(CCC)=NNc1ccc(S(=O)(=O)Nc2ccccc2OC)cc1[N+](=O)[O-]	12µM*	i	4%	u	u	3%
Oc1ccccc1N=N/C(=N/Nc1ccccc1O)c1ccccc1	i	i	4%	u	u	2%
CCOC(=O)c1ccc(N2C(=O)c3n[nH]c(-c4ccco4)c3C2c2ccc(OCC)cc2)cc1 (centres undefined)	x	x	x	u	16µM*	x
COc1ccc2nc(C)cc(SCC(=O)Nc3c(C)cc(C)cc3C)c2c1	13µM*	i	-15%	u	-6%	23%
COc1ccc(NC(=O)C(=O)N/N=C/c2cccnc2)cc1	u	i	14%	8%	-25%	8%
COc1ccc(-c2cc(=O)oc3c(C)c(OC(C)C(=O)NCc4ccccn4)ccc23)cc1 (centres undefined)	i	i	8%	u	26µM*	6%
COc1ccc(C2CC(=O)c3c([nH]c(C(=O)OCCOc4ccccc4)c3C)C2)cc1OC (centres undefined)	i	i	x	u	u	x
CN(Cc1ccccn1)Cc1cn(Cc2ccccc2)nc1-c1ccc2c(c1)OCO2	u	i	0%	-27%	23µM*	-13%
Cc1cccc[n+]1CC(=O)/C=C1\N(C)c2ccccc2C1(C)C	i	4.1µM*	u	3.3µM*	3.3µM*	-13%
COc1ccc(-c2cc3nc(C)cc(-c4ccc(OC)cc4)n3n2)cc1	i	i	-16%	u	u	0%
COc1cc(NCCCn2cnc3c(OC)ncnc32)cc(OC)c1OC	u	i	1%	-14%	-9%	-8%
O=C(Cc1ccc(S(=O)(=O)N2CCOCC2)s1)N1CCN(S(=O)(=O)c2ccc(Cl)cc2)CC1	i	i	-13%	23µM*	23µM*	-4%[9.24 µM]
CCOC(=O)[C@]12CCCC=C1N(Cc1ccccc1)C(=O)[C@H](CC(=O)NCc1cccc(C(F)(F)F)c1)C2	u	i	u	u	u	29µM*
